Measured values published in PubChem BioAssay AID1345085 (National Center for Advancing Translational Sciences (NCATS), 2018).
Inconclusive results are not listed. Activity calls are given as the source filed them. Calls follow the shape of the dose curve; as a rule, active = well fitted cell-killing curve with a large enough effect; inconclusive = small, poorly fitted or top-dose-only effect, or effect the other way; inactive = no such curve, though single readings can be large or run the other way.

The compounds below were run on Es-2 (assay: Confirmatory qHTS for gynecologic anti-cancer compounds from libraries of approved drugs and bioactive compounds). Details: gynecologic cancer cell panel viability, ATPlite luminescence, 48 h; series mostly up to 57.6 µM; activity change, negative = viability loss: at the top concentration.
Summary of the method: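 Cells (1,000/well) plated 16 h, then exposed 48 h at 37 °C to 11 concentrations (1:3) from 57.5 uM to 0.977 nM. Viability by ATPlite luminescence after 15 min; IC50 derived, with HEK 293T used for selectivity index.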
% is scaled to controls: 0 for no effect and ±100 for the full control effect; potency is read from the fitted curve at half-maximal effect.
Also: nearly all actives have a fitted effect of over 55% in size.

SMILES | activity change, negative = viability loss | Potency
Cc1cc(SCc2sc(-c3ccc(C(F)(F)F)cc3)nc2C)ccc1OCC(=O)O | -3.41% (inactive) | 
C#C[C@]1(O)CC[C@H]2[C@@H]3CCC4=CC(=O)CC[C@@H]4[C@H]3CC[C@@]21CC | 4.9% (inactive) | 
CCN[C@H]1C[C@H](C)S(=O)(=O)c2sc(S(N)(=O)=O)cc21 | 0.905% (inactive) | 
Cn1c(=O)c(-c2c(Cl)cccc2Cl)cc2cnc(Nc3cccc(C(=O)O)c3)nc21 |  | 2.73 µM (active)
Cc1nc(Nc2n[nH]c3c2CN(C(=O)NC(CN(C)C)c2ccccc2)C3(C)C)c2sccc2n1 (configuration not stated) |  | 4.32 µM (active)
Cc1ccc(C(=O)Nc2cccc(C(F)(F)F)c2)cc1-c1ccc2nc(NCCN3CCOCC3)ncc2c1 |  | 5.44 µM (active)
CNc1nc(Nc2ccc(C(=O)N3CCOCC3)cc2OC)ncc1Cl | -4.5% (inactive) | 
Cc1[nH]c2ccccc2c1CCNCc1ccc(/C=C/C(=O)NO)cc1 |  | 0.172 µM (active)
O=C1Cc2cc(CCN3CCN(c4nsc5ccccc45)CC3)c(Cl)cc2N1 | 12.2% (inactive) | 
CN(NC(=O)CC(=O)NN(C)C(=S)c1ccccc1)C(=S)c1ccccc1 |  | 0.611 µM (active)
Cc1nc(N)sc1-c1ccnc(Nc2ccc(N3CCOCC3)cc2)n1 |  | 9.68 µM (active)
COc1cc(N2CCC(N3CCN(C)CC3)CC2)ccc1Nc1ncc(Cl)c(Nc2ccccc2S(=O)(=O)C(C)C)n1 |  | 24.3 µM (active)
Cc1ccc(C(=O)Nc2ccc(CN3CCN(C)CC3)c(C(F)(F)F)c2)cc1C#Cc1cnc2cccnn12 |  | 6.11 µM (active)
CCCCN(CCCC)CC(O)c1cc(Cl)cc2c1-c1ccc(Cl)cc1/C2=C/c1ccc(Cl)cc1 (configuration not stated) | -28.3% (inactive) | 
NS(=O)(=O)c1ccc(Nc2nc(OCC3CCCCC3)c3[nH]cnc3n2)cc1 | -17.6% (inactive) | 
CN(C)CC/C=C1\c2ccccc2COc2ccccc21 | 14.1% (inactive) | 
O=C(c1ccc(/C=C/c2n[nH]c3ccccc23)cc1)N1CCNCC1 |  | 27.3 µM (active)
Cc1ccc(C(=O)N(CCCN)C(c2nc3cc(Cl)ccc3c(=O)n2Cc2ccccc2)C(C)C)cc1 (configuration not stated) |  | 3.85 µM (active)
CCCCc1oc2ccccc2c1C(=O)c1cc(I)c(OCCN(CC)CC)c(I)c1 |  | 70.8 µM (active)
COc1cc2c(cc1-c1c(C)noc1C)ncc1[nH]c(=O)n(C(C)c3ccccn3)c12 (configuration not stated) |  | 2.17 µM (active)
COc1cc(N2CCC(N)CC2)ccc1Nc1ncc(Cl)c(-c2c[nH]c3ccccc23)n1 | -23.3% (inactive) | 
C[C@]12CCC(=O)C=C1[C@@H]1C[C@@H]1[C@H]1[C@@H]3[C@@H]4C[C@@H]4[C@@]4(CCC(=O)O4)[C@@]3(C)CC[C@@H]12 | -1.03% (inactive) | 
